Vif-APOBEC3F blk: blocks the Vif interaction with APOBEC3F | HeLa A3F-eYFP + Vif (tagged APOBEC3F with the HIV-1 protein that degrades it), YFP fluorescence increase | Potency, µM (series often up to 46.1 µM), inactives show at the highest dose activity, negative = active | actives 0.2% (n = 390,000); note: potency is the fitted concentration of half-maximal effect; % of control where 0% means no effect; nearly all actives have a fitted effect of over 65% in size
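HeLa cells stably expressing A3F-eYFP plus Vif, plated and incubated overnight at 37 deg C, then exposed to compounds overnight at 37 deg C. Blocked degradation read as raised yellow fluorescence (Ex 488/Em 500-530).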
Vif-APOBEC3G blk: Vif-A3G binding inhibition. Q9HC16. HeLa A3G-eYFP + Vif (tagged APOBEC3G with the HIV-1 protein that degrades it), YFP fluorescence, overnight. Potency, µM (series often up to 46.1 µM), without a hit: at the top dose activity, negative = active, hits mostly inhibitors. actives 0.076% (n = 410,000). AID 602310; note: potency is the fitted concentration of half-maximal effect; % is set by controls: 0 for no effect and ±100 for the full control effect; nearly all actives have a fitted effect of over 60% in size
Target sequence (Q9HC16 whole entry, looked up): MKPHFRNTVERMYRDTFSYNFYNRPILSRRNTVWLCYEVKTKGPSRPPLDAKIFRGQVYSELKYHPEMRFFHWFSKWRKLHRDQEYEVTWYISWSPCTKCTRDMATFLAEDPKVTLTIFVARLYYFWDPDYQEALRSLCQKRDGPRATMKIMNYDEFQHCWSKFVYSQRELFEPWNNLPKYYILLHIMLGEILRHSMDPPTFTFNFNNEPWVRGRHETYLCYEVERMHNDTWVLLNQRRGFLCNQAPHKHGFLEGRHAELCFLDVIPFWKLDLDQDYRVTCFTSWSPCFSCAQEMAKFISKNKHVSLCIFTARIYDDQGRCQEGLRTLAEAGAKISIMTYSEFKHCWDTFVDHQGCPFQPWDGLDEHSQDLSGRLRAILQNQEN
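HeLa cells stably expressing Vif and C-terminally eYFP-tagged A3G, seeded overnight at 37 deg C, then exposed to compound by pintool overnight at 37 deg C. Rise in yellow fluorescence (Ex 488/Em 500-530, Acumen) marks blocked Vif-driven A3G degradation.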
PGK inhibitor: blocks T. brucei phosphoglycerate kinase. PGK/GAPDH coupled, Kinase-Glo luminescence, 60 min. Potency, µM (doses to about 57.5 µM), without a hit: at the top dose activity change, negative = inhibition, most hits filed as inhibitors. actives 0.043% (n = 380,000). AID 602233; note: potency is the fitted concentration of half-maximal effect; % is set by controls: 0 for no effect and ±100 for the full control effect; nearly all actives have a fitted effect of over 60% in size
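Luminescent ATP detection (Kinase-Glo Plus) follows a 60-minute room-temperature incubation, with wells lacking PGK as controls. Buffer: 100 mM TEA (pH 7.6), 5 mM MgCl2, 0.01% Tween-20. Coupling enzyme GAPDH (100 nM final) supplies unstable 1,3-BPG in-well.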
mIDH1 inhibitor: blocks human mutant IDH1 R132H enzyme | O75874 | IDH1-R132H enzyme, NADPH consumption, diaphorase/resazurin fluorescence | AID 602179 | Potency, µM (titrated, usually from 76.6 µM), for inactives: top-dose activity change, negative = inhibition, hits mostly inhibitors | actives 0.093% (n = 390,000); note: potency is the fitted concentration of half-maximal effect; % is set by controls: 0 for no effect and ±100 for the full control effect; nearly all actives have a fitted effect of over 65% in size
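IDH1-R132H (0.5 ug/mL dispensed) in pH 7.5 Tris buffer was preincubated 30 min with compound, then given a substrate mix of 0.016 mM NADPH and 2 mM alpha-KG for 80 min at room temperature; remaining NADPH was read by diaphorase/resazurin fluorescence.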
Pin1 inh: inhibitors of human Pin1. Q13526. Pin1 FP peptide displacement, HiFluor488, 10 min. Potency, µM (doses to about 115 µM), for inactives: at the highest dose activity, negative = inhibition, actives largely listed as inhibitors. actives 0.009% (n = 390,000); active = well fitted inhibition curve with a large enough effect in the polarisation, with a control signal flat, not every such curve was filed as active; inconclusive = small, poorly fitted or top-dose-only effect, or effect the other way, or a change in a side signal; inactive = no such curve, though single readings can be large or run the other way; the % refers to the polarisation; note: potency is the fitted concentration of half-maximal effect; % is set by controls: 0 for no effect and ±100 for the full control effect
Target sequence (Q13526 whole entry, looked up): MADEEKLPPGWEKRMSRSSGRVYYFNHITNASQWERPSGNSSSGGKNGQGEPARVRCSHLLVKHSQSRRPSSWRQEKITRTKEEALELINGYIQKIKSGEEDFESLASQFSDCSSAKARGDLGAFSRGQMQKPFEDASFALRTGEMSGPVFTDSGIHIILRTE
LDHA inh: LDHA (human) enzyme inhibition; activity change, % (values are at about 110 or 230 µM); P00338; actives 0.15% (n = 480,000); purified LDHA, NADH/diaphorase-resazurin fluorescence; hits give low values; in the data active = activity change below about -30%; inconclusive = mostly about -25% to -30%;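 note: plate controls were DMSO wells for no effect and wells without enzyme for full effect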
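LDH5 2 nM; NADH 0.06 mM, pyruvate 0.2 mM; 200 mM Tris pH 7.4, EDTA, Tween-20; 5 min RT. Detection: diaphorase 0.133 mg/mL + resazurin 37 µM, fluorescence ex540/em590 at 0 and 20 min; normalized to enzyme-free and DMSO wells.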
Active calls of the source: *; i = inactive; ? = inconclusive; · = no result given; ! = a repeat was not active. In the library only some 0.49% were active in any assay of this set; here they are far more common. Unless noted, calls come from the whole dose curve; as a rule, active = well fitted curve in the direction sought with a large enough effect; inconclusive = small, poorly fitted or top-dose-only effect, or another doubt; inactive = no such curve, though single readings can be large; an effect the other way counts as inactive or inconclusive.

SMILES	Vif-APOBEC3F blk	Vif-APOBEC3G blk	PGK inhibitor	mIDH1 inhibitor	Pin1 inh	LDHA inh
CCOC(=O)c1c(C)c(C(=O)Nc2cccc(Cl)c2C)c(C)n1C	·	·	·	·	·	2.6
CCCCCC(=O)Nc1cc(N(C)C)nc2ccccc12	-2.2%	0.1%	8.6%	2.4%	3.4%	-4.4
N#Cc1nc(-c2cccs2)oc1N1CCN(c2ccccc2)CC1	-13.7%	-0.5%	-2.6%	13.6%	8.2%	3.4
CC(C)(C)c1ccc(-c2nc(-c3ccc(Br)o3)no2)cc1	·	·	·	·	·	-30.6*
Cn1c2ccc(Br)cc2c2nnc(SCn3nnc4ccccc43)nc21	·	·	·	·	·	2.8
CN(C)c1ccc(/C=C(/C#N)C(=O)Nc2nc3c(s2)CCN(Cc2ccccc2)C3)cc1	?	5.62µM*	-2.2%	1.7%	?	-6.5
OCCN(CCO)c1ccc2ccccc2c1	6.4%	-1.4%	-3.9%	-8.1%	-7.5%	1.3
COc1cc(C(=O)N/N=C/c2ccc(OC(=O)c3ccccc3)c(OC)c2)ccc1O	-9.3%	?	-6.8%	2.7%	8.6%	-4.7
CCC1CCCCN1S(=O)(=O)c1cc(-c2csc(C)n2)ccc1C (configuration not stated)	·	·	·	·	·	-2.9
N#CC1=C(N)C(C#N)(C#N)C(c2cccnc2)C2CN(C(=O)OCc3ccccc3)CC=C12 (configuration not stated)	-5.9%	-14.0%	15.3%	52.1µM*	?	-2.6
O=C(O)C(O)c1ccccc1 (configuration not stated)	-3.9%	-2.1%	-0.6%	-0.1%	0.0%	-10.3
Nc1c(C(=O)N/N=C/c2cccnc2)oc2nc(-c3ccccc3)cc(-c3ccco3)c12	10µM*	-13.1%	-2.2%	7.7%	?	13.3
COc1ccc(Nc2cc(C)nc3c(OC)cccc23)cc1	·	·	·	·	·	-3.8
CSc1nsc(/C=C/Nc2ccc(Cl)cc2)c1C#N	?	?	-8.6%	12.1%	?	11.9
OCC[n+]1ccc(/C=C/c2c[nH]c3ccccc23)cc1	3.55µM*	?	1.3%	2.9%	?	23.2
COC(=O)C1=C(C)NC(=O)CC1C(=O)Nc1cc(Cl)ccc1C (configuration not stated)	·	·	·	·	·	-21.6
COc1cc(/C=N/NC(=O)c2cc(O)cc(O)c2)ccc1OC(=O)c1ccccc1	-6.7%	-17.0%	12.6µM*	-24.8%	?	-7.8
C=CCSc1nc2c(c(=O)n(C)c(=O)n2C)n1Cc1ccccc1Cl	·	·	·	·	·	2.8
CC(NC(=O)c1ccc(Nc2nc3ccccc3n3nnnc23)cc1)c1ccccc1 (configuration not stated)	7.08µM*	?	-4.7%	-13.0%	?	-3.8
C=CCn1c(=O)/c(=C/c2cc(OC)c(OC)c(OC)c2)s/c1=C(/C#N)c1nc2ccccc2n1C	22.4µM*	-7.7%	-1.9%	-0.3%	?	-2.1
CCc1ccc(NC(=O)/C(C#N)=C/c2cc3ccc(C)cc3nc2N2CCOCC2)cc1	7.94µM*	-13.5%	-2.1%	2.2%	?	0.6
O=[N+]([O-])c1ccc(N2CCN(Cc3ccccc3)CC2)c2c1no[n+]2[O-]	?	7.94µM*	-5.6%	-9.5%	·	36.3
Cc1ccc(S(=O)(=O)Nc2ccc(Nc3nccn4c(-c5ccc6ccccc6c5)cnc34)cc2)cc1	·	-5.8%	·	·	·	-87.4*
O=C(Nc1sc2c(c1C(=O)O)CCCCC2)c1ccco1	-17.5%	2.0%	-10.6%	4.5%	1.3%	-42.1*!
COc1ccc(C)cc1Nc1n[n+](-c2ccccc2)c(-c2cc([N+](=O)[O-])cc(OC)c2O)s1	22.4µM*	-9.2%	-1.6%	7.1%	?	7.6
SMILES	Vif-APOBEC3F blk	Vif-APOBEC3G blk	PGK inhibitor	mIDH1 inhibitor	Pin1 inh	LDHA inh
Cc1cc(N/N=C/c2ccccc2O)nc(-c2ccccc2O)n1	-1.3%	-4.7%	-4.6%	2.5%	-5.6%	7.1
COc1ccc(OC)c(/C=C/c2nc3ccccc3[nH]c2=O)c1	22.4µM*	?	-3.7%	0.0%	?	0.7
Cc1ccc(S(=O)(=O)N2CCCC2C(=O)n2nc(C)c(Sc3ccccc3)c2C)cc1 (configuration not stated)	·	·	·	·	·	-34.8*
CCOC(=O)/C(C(=O)Nc1ccccc1Cl)=C1/NC(C)(C)Cc2ccccc21	-8.8%	-5.3%	·	0.1%	-0.8%	-1.3
CCCCNc1nc(-c2ccc3c(c2)CC(C)N3S(C)(=O)=O)cs1 (configuration not stated)	·	·	·	·	·	5.2
CC1(C)CC(=O)C2=C(C1)NC(Nc1nc3ccccc3o1)=NC2c1cccc(Cl)c1 (configuration not stated)	·	·	·	·	·	-30.3*

Screening data: PubChem BioAssay, National Center for Advancing Translational Sciences (NCATS)
